HCMV inh: human cytomegalovirus inhibition; HFF cells, HCMV-luciferase reporter, 72 h; stronger effect = lower value; AID 1259415; activity change, negative = inhibition, % at 57.5 µM; 410,000 tested, 4.5% active; in the data active means activity change below about -60%; inconclusive means no clear call, values can overlap the other calls; inactive means above about -39%
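Two-dose cell screen: HFF monolayers treated with compounds and infected with luciferase-expressing HCMV at 1 PFU/cell, 72 h at 37C, then lysed for luciferase measurement.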
Pf growth 96h: P. falciparum growth inhibition at 96 hours; P. falciparum luciferase reporter growth, 96 h; Potency, µM (titrated, usually from 28.7 µM), actives largely listed as inhibitors; 320,000 tested, 6.9% active
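Cell-based qHTS: luciferase-tagged P. falciparum in erythrocytes (2% hematocrit, 0.05% parasitemia final) incubated with compounds for 96 hours, 37 C, 5% CO2; luciferase detection reagent then added and luminescence measured.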
HCV inh: blocks hepatitis C virus. Huh7.5.1 HCVcc-Cre infection, luciferase reporter, 44 h. Potency, µM (top dose mostly 41.8 µM), most hits filed as inhibitors. 340,000 tested, 3.4% active. AID 651820
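Compounds are dispensed onto cells plated 4 h earlier at 1,000 per well, with HCVcc-Cre virus (about 0.5 moi) added next. Following 44 h of culture, luminescent signal is measured for 15 sec after 15 min with substrate at room temperature.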
Pf growth 48h: P. falciparum growth inhibition at 48 hours (one generation) | P. falciparum luciferase growth in erythrocytes, 48 h | Potency, µM (series often up to 28.7 µM), actives largely listed as inhibitors | 310,000 tested, 5.9% active | AID 504832
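Erythrocytes infected with P. falciparum carrying an integrated firefly luciferase reporter (2% hematocrit, 0.1% parasitemia final) were exposed to compounds in RPMI 1640 with 0.5% Albumax at 37 C, 5% CO2. Growth inhibition was scored as reduced luminescence.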
Large screens that a line does not name were inactive. The list is not random: actives were taken first. Their share in the collection is about 13%. Unless noted, the call rests on the fitted dose curve; in most records, active means well fitted inhibition curve with a large enough effect; inconclusive means small, poorly fitted or top-dose-only effect, or another doubt; inactive means no such curve, though single readings can be large or run the other way.

CC(C)CSc1nc(N2CCOCC2)c2c(c1C#N)CC(C)(C)SC2	Pf growth 96h inconclusive, Pf growth 48h 9.28µM
O=C(c1cccc(S(=O)(=O)N2CCCCC2)c1)N1CCCCC1	none (no result: Pf growth 96h)
COc1ccc(C2C(Oc3ccccc3)C(=O)N2c2cc(C)ccc2C)cc1OC (stereo unspecified)	none
Cc1ccc(-c2nc(CS(=O)CC(=O)N3CCN(c4ccc(Cl)cc4)CC3)c(C)o2)cc1 (stereo unspecified)	HCMV inh -71 (no result: Pf growth 96h, HCV inh, Pf growth 48h)
ClCc1csc(-c2ccc(Cl)cc2)n1	none
CCCCN(C)CC(O)Cn1cc(/C=C/C(=O)c2ccc(OCC)cc2)c2ccccc21 (stereo unspecified)	HCMV inh -106.7, Pf growth 96h inconclusive, Pf growth 48h 5.22µM (no result: HCV inh)
O=C(c1cc(C2CC2)on1)N1CCCC(N2CCN(c3cccc(C(F)(F)F)c3)CC2)C1 (stereo unspecified)	Pf growth 48h 12µM
COc1ccc(NC(=O)N(Cc2nnc3n2CCCCC3)c2ccc(OC)c(Cl)c2)cc1	none (no result: Pf growth 96h, HCV inh, Pf growth 48h)
COc1cc(O)c(C(C)=O)c(CC(=O)O)c1	Pf growth 96h inconclusive, HCV inh 3.16µM
CCOc1ccc(NC(=O)c2cc(=O)c3cc(CC)ccc3o2)cc1	none (no result: Pf growth 96h, HCV inh, Pf growth 48h)
COc1ccc(N(C(C)C(=O)N2CCC(Cc3ccccc3)CC2)S(C)(=O)=O)cc1 (stereo unspecified)	HCMV inh -74, HCV inh 8.9µM, Pf growth 48h inconclusive
Cc1nn(-c2ccccc2)c(C)c1/C=N/NC(=O)c1ccccc1O	Pf growth 96h 6.57µM, Pf growth 48h 3.7µM
Cc1ccc(C)n1/N=C1/NC(=O)CS1	none (no result: Pf growth 96h)
COc1cc(-c2cc3nc(C)c(C)c(=O)n3[nH]2)cc(OC)c1OC	Pf growth 48h 10µM
COC(=O)c1cnn(-c2ccc(F)cc2F)c1/C=N/NC(N)=S	HCV inh 10µM
CCOc1ccccc1CN1C(=O)NC(C)(c2ccccc2)C1=O (stereo unspecified)	Pf growth 96h 9.3µM
CCN(c1ccccc1)S(=O)(=O)c1ccc(OC)c(NC(=O)C2CC(=O)N(Cc3ccccc3)C2)c1 (stereo unspecified)	Pf growth 96h 13µM, HCV inh inconclusive, Pf growth 48h 6.6µM
COc1cc2c(cc1OC)-c1cc(NC3CCCC3)nc(=O)n1CC2	Pf growth 48h inconclusive
Cc1ccc(-c2nc(CN(C)C3CCOCC3)c(C)o2)s1	Pf growth 96h inconclusive
CCOC(=O)c1ccc(NC(=O)C2(c3ccc(OC)cc3)CCOCC2)cc1	none
C=CCOc1c(Cl)cc(C2NC(=O)NC(C)=C2C(=O)OC)cc1Cl (stereo unspecified)	HCV inh 11µM, Pf growth 48h 9.3µM (no result: Pf growth 96h)
C=CCn1c(O)c(N=NC(=S)Nc2ccccc2F)c2cc(S(=O)(=O)N3CCOCC3)ccc21	HCMV inh -70, HCV inh inconclusive, Pf growth 48h 6.6µM
COc1cc(NC(=O)c2nn(C)c3c2COc2ccccc2-3)cc(OC)c1OC	none (no result: Pf growth 96h, HCV inh, Pf growth 48h)
O=C(CSc1nnc(-c2cccnc2)n1Cc1ccccc1)N1CCOCC1	Pf growth 96h 1.9µM
O=C(Nc1ccc(-c2nc3ccccc3o2)cc1)c1ccc(N2CCOCC2)c([N+](=O)[O-])c1	HCMV inh inconclusive, Pf growth 96h inconclusive, HCV inh inconclusive
COc1ccc(-c2noc(-c3ccccc3F)n2)cc1	Pf growth 96h 9.3µM (no result: Pf growth 48h)
COCCNC(=O)CSc1nc(-c2cc(OC)c(OC)c(OC)c2)[nH]c1-c1ccc(Cl)cc1	none (no result: Pf growth 96h, HCV inh, Pf growth 48h)
Cc1cccc(NS(=O)(=O)c2cccc(C(=O)NCC3(N4CCCCC4)CCCCC3)c2)c1	Pf growth 96h 8.3µM, HCV inh inconclusive, Pf growth 48h 6.6µM
COCCCNC(=O)c1c(NC(=O)c2cc(=O)c3ccccc3o2)sc2c1CCCC2	none (no result: Pf growth 96h, HCV inh, Pf growth 48h)
O=C(Nc1ccccc1-c1ccccc1)c1ccc(=O)[nH]n1	HCMV inh inconclusive, Pf growth 96h 15µM
Cc1ccc(NC(=O)c2ccc(CNS(=O)(=O)c3ccc4c(c3)C(C)(C)C(=O)N4C)cc2)cc1C	none (no result: Pf growth 96h, HCV inh, Pf growth 48h)
COc1ccc(N(C(C)C(=O)N2CCCC2)S(C)(=O)=O)cc1 (stereo unspecified)	none
COc1ccc(-c2nnc3n2-c2ccccc2SC3)cc1OC	Pf growth 96h inconclusive
Nc1c(N2CCN(c3ccccc3)CC2)c2ccccc2oc1=O	HCMV inh -100
CCCN(CCC)C(=O)CC(c1ccccc1)c1ccco1 (stereo unspecified)	Pf growth 96h inconclusive, Pf growth 48h 12µM
O=C(Nc1cccc(Cl)c1)Nc1nnc(CSCCOc2ccc(Cl)cc2)s1	HCMV inh -72, Pf growth 96h inconclusive, HCV inh 2.5µM, Pf growth 48h 12µM

Compound activity: PubChem BioAssay, National Center for Advancing Translational Sciences (NCATS)
